Calls of active or inactive are those of the source.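 The calls were made as follows, unless noted: active = NADPH fluorescence slope more negative than the mean of all samples by about 3 SD, 99.7% confidence; inactive = the rest.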

Test [1] is described as follows: inhibitors of TNFa-induced NFkB p65 translocation, primary screen, imaging, HUVEC, MLSMR starter and 10KST1 sets (AID 438;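 active = inhibition above 20% together with a positive visual image hit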;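 also: compound added about 3h40 before a 20 min TNFalpha stimulation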;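 as to inhibition: signal is the nuclear over cytoplasmic p65 intensity ratio per well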). Particulars: HUVEC TNFa-induced p65 nuclear translocation; cell count: measured here: nuclei count (cytotoxicity indicator), at 2.08 µM unless noted; inhibition: at 2 µM, stronger effect = higher value unless noted.
Test [2] can be described thus: inhibitors of mutant huntingtin aggregation, primary screen, imaging, exon1htt(103Q)mCFP cells, high-content imaging (AID 483;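 active = visual image review flags a hit and inhibition of aggregation exceeds 20%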;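 also: compound exposure lasted 3 days before fixation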;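 as to nuclei count: percent of the per-plate median nuclei count of sample wells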). Particulars: exon1htt(103Q)mCFP cell line, aggregate imaging, at 2 µM; inhibition of aggregation: stronger effect = higher value; nuclei count: measured here: cell count, toxicity.
The nature of test [3]: inhibitors of E-selectin induction by TNFa, primary screen, imaging, HUVEC, immunofluorescence, MLSMR starter and 10KST1 sets (AID 487;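 active = visually confirmed hit in the image check and inhibition above 20%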;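 as to inhibition: signal is fraction of cell area covered by stained E-selectin grains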;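 as to nuclei count: 100% = median nuclei count of all wells on the same plate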). Particulars: HUVEC TNFalpha-induced E-selectin immunofluorescence imaging, at 2 µM; inhibition: stronger effect = higher value; nuclei count: measured here: cell number, toxicity.
Test [4] deals with Voltage-gated potassium channel subunit beta-2 (Rattus norvegicus) (UniProt P62483). Put plainly: KvBeta enzyme negative modulators, primary screen, biochemical, NADPH fluorescence (AID 622;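 active = fluorescence slope higher than the sample average by over 3 SD, cut at about -0.22 in these data, passing the limit was not always enough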;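 also: slope of raw intensity against log time taken from 70 to 1610 s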). Particulars: recombinant KvBeta, 4-cyanobenzaldehyde reduction, at 10 µM, stronger effect = higher value.
Sequence of Voltage-gated potassium channel subunit beta-2 (Rattus norvegicus) (P62483 whole entry, looked up): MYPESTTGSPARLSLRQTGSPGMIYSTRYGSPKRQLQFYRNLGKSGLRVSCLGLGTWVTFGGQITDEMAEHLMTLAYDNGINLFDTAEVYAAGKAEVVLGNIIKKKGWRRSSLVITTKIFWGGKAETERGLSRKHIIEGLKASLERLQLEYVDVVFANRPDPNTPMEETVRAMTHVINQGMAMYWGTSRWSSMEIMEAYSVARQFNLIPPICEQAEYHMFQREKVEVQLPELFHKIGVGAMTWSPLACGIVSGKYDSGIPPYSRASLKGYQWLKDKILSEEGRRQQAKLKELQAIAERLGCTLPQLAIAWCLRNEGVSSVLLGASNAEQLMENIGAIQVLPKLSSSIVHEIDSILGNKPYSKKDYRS
For test [5] the target is unchanged. Put plainly: KvBeta positive modulators, primary screen, biochemical, NADPH fluorescence (AID 623).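 Also: fluorescence intensity change per second fitted from 20 to 320 s.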 Particulars: Recombinant KvBeta, NADPH fluorescence decrease slope, 10 min; at 10 µM; stronger effect = lower value.
Test [6] has as its target Alpha-2C adrenergic receptor (Homo sapiens) (UniProt P18825). Put plainly: modulators of alpha2C/GIRK thallium flux, primary screen, cell-based, HEK293 alpha2C/GIRK1/2 (AID 624;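 active = fluorescence slope after compound addition differing from the mean of all screened samples at 99.7% confidence, in either direction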;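 also: slope of fluorescence ratio to pre-addition baseline per second over 15 to 24 s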). Particulars: thallium flux BTC fluorescence, at 10 µM, actives lie on both sides.
Test [7] can be described thus: inhibitors of Sendai virus-induced IRF3 signaling, primary screen, TLR/RLR signaling modifier project, cell-based, Sendai virus stimulus, luciferase, 10K MLSCN set (AID 602276;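 active = inhibition at or above 50% at 10 µM; inactive = inhibition below 50%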;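 also: firefly luciferase from ISG56 promoter only with Renilla not read in this screen; 0% = Sendai virus plus DMSO and 100% = medium plus DMSO without virus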). Particulars: HEK293 RL24 IRF3 luciferase reporter, at 10 µM, stronger effect = higher value.
Test [8] in a line: inhibitors of poly I:C-induced TLR3 signaling, primary screen, cell-based, poly I:C stimulus, luciferase, 10K MLSCN set (AID 602277;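 active = inhibition of the reporter signal at or above 50%; inactive = inhibition below 50%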). Particulars: HEK293-TLR3 RL24 IRF3 luciferase reporter, at 10 µM, stronger effect = higher value.
A short description of test [9]: DUSP6 inhibitors restoring Erk phosphorylation by chemical complementation, primary imaging in DUSP6-transfected HeLa (AID 609;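 active = compounds giving at least 50% inhibition in the cell-based MKP-3 phosphatase rescue imaging test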;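 as to inhibition: phospho-Erk level distribution per well compared with pooled transfected vehicle control wells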). Particulars: HeLa MKP-3 transfected, phospho-Erk imaging KS statistic, at 10 µM.
Test [10] deals with Dual specificity protein phosphatase 6 (Homo sapiens) (UniProt Q16828). Described as above. Particulars: HeLa MKP-3 transfected, phospho-Erk imaging KS statistic, at 10 µM, stronger effect = higher value.
Sequence of Dual specificity protein phosphatase 6 (Homo sapiens) (Q16828 whole entry, looked up): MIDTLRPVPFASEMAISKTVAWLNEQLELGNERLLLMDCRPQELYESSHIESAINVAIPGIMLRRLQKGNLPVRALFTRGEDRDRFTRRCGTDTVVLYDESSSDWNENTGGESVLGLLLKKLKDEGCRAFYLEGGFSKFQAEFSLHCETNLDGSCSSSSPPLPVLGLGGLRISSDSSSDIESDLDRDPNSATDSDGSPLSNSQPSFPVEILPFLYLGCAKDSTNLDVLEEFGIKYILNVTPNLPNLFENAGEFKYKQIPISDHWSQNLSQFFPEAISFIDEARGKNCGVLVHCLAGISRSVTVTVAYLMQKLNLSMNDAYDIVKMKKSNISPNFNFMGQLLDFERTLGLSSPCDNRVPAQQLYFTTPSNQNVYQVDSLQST
Test [11] has as its target Muscarinic acetylcholine receptor M4 (Homo sapiens) (UniProt P08173). Put plainly: compounds altering M4/GIRK thallium flux, either direction, primary screen, M4 allosteric agonist project, cell-based, HEK293 M4/GIRK, BTC-AM (AID 625;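 active = fluorescence slope after compound addition differing from the mean of all tested samples at 99.7% confidence, mostly higher but some lower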;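 also: thallium influx through GIRK channels coupled to M4 in HEK293 cells with BTC-AM dye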). Particulars: at 10 µM, actives lie on both sides.
Test [12] is described as follows: inhibitors of larval lipid processing in zebrafish, primary screen, whole organism, PED6 fluorescence, gall bladder and intestine (AID 686;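 active = a full or partial loss of lipid-probe fluorescence in the fish gall bladder, intestine or both, judged by eye; inactive = no fluorescence loss, or compound toxic to the fish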;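 also: larvae 5 to 7 days old with five fish per well; signal comes from phospholipase A2 cleavage of quenched PED6 carried via bile; overnight exposure to compound and PED6 before scoring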). Particulars: Zebrafish larvae PED6 lipid processing, fluorescence scoring.
Test [13] is described as follows: inhibitors of Chlamydomonas gravitaxis, primary screen, whole organism, Chlamydomonas reinhardtii, WT vs cilia-less mutant, absorbance, 96-well (AID 463189;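 active = inhibition at or above 50% relative to wild type and mutant plate controls; inactive = inhibition below 50%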;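 also: 0% = wild type cc124 cells in DMSO and 100% = ciliumless bld1 mutant cells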). Particulars: OD600 absorbance, 2 days, at 10 µM, stronger effect = higher value.
[14] abbreviates: measured here: cell density z-score.
Where [15] appears, read: measured here: nuclear c-Myc green intensity z-score.
The mark [16] stands for this setting: measured here: nuclear pErk red intensity z-score, stronger effect = higher value.

Sequence of Muscarinic acetylcholine receptor M4 (Homo sapiens) (P08173 whole entry, looked up): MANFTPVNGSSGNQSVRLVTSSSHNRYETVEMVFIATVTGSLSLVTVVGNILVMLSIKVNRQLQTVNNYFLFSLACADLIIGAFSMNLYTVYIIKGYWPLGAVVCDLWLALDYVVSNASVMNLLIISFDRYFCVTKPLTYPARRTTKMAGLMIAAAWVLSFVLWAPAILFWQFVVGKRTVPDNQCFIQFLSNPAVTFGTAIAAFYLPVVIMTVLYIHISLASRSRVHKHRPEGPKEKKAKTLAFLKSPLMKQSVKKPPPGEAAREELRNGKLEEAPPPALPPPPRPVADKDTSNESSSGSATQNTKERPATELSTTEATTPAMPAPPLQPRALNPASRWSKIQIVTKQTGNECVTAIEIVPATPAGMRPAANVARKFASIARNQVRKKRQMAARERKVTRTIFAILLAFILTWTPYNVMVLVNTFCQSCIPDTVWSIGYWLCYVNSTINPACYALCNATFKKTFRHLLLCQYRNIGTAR
Sequence of Alpha-2C adrenergic receptor (Homo sapiens) (P18825 whole entry, looked up): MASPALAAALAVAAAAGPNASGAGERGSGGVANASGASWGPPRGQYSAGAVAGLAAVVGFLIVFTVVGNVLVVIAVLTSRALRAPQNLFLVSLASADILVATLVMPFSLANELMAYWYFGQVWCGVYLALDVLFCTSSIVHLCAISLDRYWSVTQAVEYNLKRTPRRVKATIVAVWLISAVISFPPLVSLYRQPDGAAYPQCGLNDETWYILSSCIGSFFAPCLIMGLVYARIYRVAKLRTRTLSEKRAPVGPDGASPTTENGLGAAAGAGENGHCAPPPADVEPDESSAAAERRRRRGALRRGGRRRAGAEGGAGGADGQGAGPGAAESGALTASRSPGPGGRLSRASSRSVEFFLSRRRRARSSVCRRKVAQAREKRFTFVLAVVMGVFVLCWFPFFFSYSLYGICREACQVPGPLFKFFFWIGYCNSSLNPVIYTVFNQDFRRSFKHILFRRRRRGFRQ

In [1], `CN1CCC(N(C)c2ncnc3ccc(Br)cc23)CC1` gave a cell count of 336. The inhibition in [1] was 5% (inactive); in test [3], 42.2% (inactive); in test [7], 10.9% (inactive); in test [8] it was 23.5% (inactive). In test [2], the inhibition of aggregation is 4.3% (inactive). Moreover, the nuclei count in test [2] turned out to be 94.9%; in test [3], 79.5%. Moreover, the fluorescence slope in test [4] is -0.606 (inactive). Moreover, in test [5], the NADPH fluorescence slope is -3.4e-05 (inactive). For the same molecule, in [6], the slope is 0.00666 (inactive).
Molecule `COc1ccc(C2SCC(=O)Nc3c2c(=O)[nH]n3C2CCCCCC2)cc1` (configuration not stated) came in with a cell count in test [1] of 564. The inhibition in test [1] was -7.2% (inactive); in test [3], 70.4% (inactive); in [10] it was 2.71% (inactive); in test [13] it was 29.9% (inactive). In test [3], the nuclei count came out at 96%. The z-score in test [9] (setting [14]) was 1.06; in [9] (setting [15]) it was 0.0384; in test [9] (setting [16]), -1.4. Further, the values for the fluorescence slope in test [4] and in test [11] were -0.478 (inactive) and 0.007 (inactive), respectively. The NADPH fluorescence slope in [5] was -3e-05 (inactive). The outcome in test [12] was inactive.
On to `COc1ccc(C(=O)CC2C(=O)N(C)C(=O)N(C)C2=O)cc1`, for which, in [1], the cell count is 726. Further, the inhibition was 14.4% (inactive) in test [1], -27.9% (inactive) in test [3], -3.95% (inactive) in test [10] and 0.215% (inactive) in test [13]. The molecule also showed a nuclei count in [3] of 135%. Moreover, the values for the z-score in [9] (setting [14]), in test [9] (setting [15]) and in test [9] (setting [16]) were 0.66, 0.621 and -1.11, respectively. The fluorescence slope in test [4] is -0.453 (inactive); in [11] it was 0.00539 (inactive). In addition, the NADPH fluorescence slope in [5] is -4.3e-05 (inactive). Further, in [12], the molecule was called inactive.
For `COc1ccc(C2SCC(=O)Nc3c2c(=O)[nH]n3C2CCCCC2)cc1` (configuration not stated), in [1], the cell count was 380. The inhibition in test [1] is -8.8% (inactive); in [3] it was -197% (inactive); in test [10], 14% (inactive); in test [13] it was 6.02% (inactive). The molecule further displayed a nuclei count in test [3] of 138%. The z-score in test [9] (setting [14]) is 0.845; in test [9] (setting [15]), -1.45; in test [9] (setting [16]), -0.612. Besides, the fluorescence slope in [4] was -0.479 (inactive); in [11], 0.00663 (inactive). Also, in [5], the NADPH fluorescence slope is -0.000101 (inactive). Further, the call in test [12] was inactive.
Take `CCn1c(O)c(C(=O)CC2NCCc3ccccc32)c(=O)n(CC)c1=S` (configuration not stated): in [1], the cell count amounted to 494. Moreover, the inhibition in test [1] was -7.2% (inactive); in [3], -84.9% (inactive); in test [10], 3.97% (inactive); in test [13], -9.64% (inactive). Also, in [3], the nuclei count is 120%. The z-score in test [9] (setting [14]) is -1.06; in [9] (setting [15]) it was -1.07; in [9] (setting [16]), 1.31. In addition, the fluorescence slope in test [4] was -0.399 (inactive); in test [11], 0.00707 (inactive). Besides, the NADPH fluorescence slope in test [5] is -1.1e-05 (inactive). Also, the molecule was called inactive in test [12].
`CCCCNC(=O)Nc1ccc(C(O)(C(=O)OCC)C(F)(F)F)cc1` (configuration not stated) displayed a cell count in test [1] of 688. Further, the inhibition in test [1] is -5.9% (inactive); in [3] it was -16.7% (inactive); in test [10], 3.49% (inactive); in test [13] it was 5.22% (inactive). Also, the nuclei count in [3] came to 173%. The z-score is -0.832 in test [9] (setting [14]), -1.24 in test [9] (setting [15]) and 1.19 in [9] (setting [16]). Also, the results for the fluorescence slope in [4] and in [11] were -0.432 (inactive) and 0.00537 (inactive), respectively. Moreover, in [5], the NADPH fluorescence slope is -4.2e-05 (inactive). Also, the result in [12] was inactive.
In turn, `COC(=O)C(O)(c1ccc(NC(=O)c2ccco2)c(OC)c1)C(F)(F)F` (configuration not stated) returned a cell count in [1] of 569. Besides, the inhibition in [1] is 3.2% (inactive); in test [3], 1% (inactive); in test [10], -3.97% (inactive); in test [13], 0.634% (inactive). In test [3], this molecule gave a nuclei count of 152%. Besides, the values for the z-score in [9] (setting [14]), in [9] (setting [15]) and in test [9] (setting [16]) were -0.555, 0.637 and 1.11, respectively. Besides, the fluorescence slope in [4] was -0.43 (inactive); in test [11], 0.00513 (inactive). Further, the NADPH fluorescence slope in test [5] is -5.3e-05 (inactive). Also, the call in test [12] was inactive.
Regarding `Cn1c(O)c(C=NCCCNC2CCCCC2)c(=O)n(C)c1=O`, the cell count in test [1] was 420. The inhibition was 1.2% (inactive) in test [1], -81.5% (inactive) in test [3], 26.5% (inactive) in [10] and -2.14% (inactive) in test [13]. For the same molecule, in [3], the nuclei count was determined as 131%. Moreover, the z-score is 0.261 in [9] (setting [14]), -0.315 in test [9] (setting [15]) and -0.515 in [9] (setting [16]). Moreover, the fluorescence slope in test [4] is -0.469 (inactive); in test [11], 0.00413 (inactive). The NADPH fluorescence slope in [5] was -0.000127 (inactive). In [12], the call was inactive.
For `C=CCOC(=O)C1=C(C)OC(N)=C(C#N)C12C(=O)N(CN1CCOCC1)c1ccccc12` (configuration not stated), the cell count in test [1] was determined as 388. In addition, the inhibition was 0.7% (inactive) in test [1], -73.4% (inactive) in test [3], -4.59% (inactive) in test [10] and 39.6% (inactive) in test [13]. This molecule also returned a nuclei count in test [3] of 88.4%. The z-score in test [9] (setting [14]) was -0.108; in [9] (setting [15]), 0.314; in test [9] (setting [16]) it was 1.06. The fluorescence slope was -0.515 (inactive) in test [4] and 0.00467 (inactive) in test [11]. Also, the NADPH fluorescence slope in test [5] was 2.9e-05 (inactive). Further, in test [12], the result was inactive.
`CCOC(=O)c1cc(C)n(CCc2cnc[nH]2)c1C` registered a cell count in [1] of 561. Moreover, the inhibition in test [1] is 2.4% (inactive); in [3], -44.2% (inactive); in test [10] it was -2.59% (inactive); in [13], -3.61% (inactive). Further, the nuclei count in test [3] is 123%. The z-score in test [9] (setting [14]) was -1.19; in test [9] (setting [15]), -0.0641; in test [9] (setting [16]), 0.767. Also, the fluorescence slope was -0.47 (inactive) in test [4] and 0.00519 (inactive) in test [11]. The NADPH fluorescence slope in [5] was -9.2e-05 (inactive). Further, the molecule was classed as inactive in test [12].
Regarding `COC(=O)C(c1ccccc1)N1CCCCCC1` (configuration not stated), the cell count in [1] was 730. In addition, the inhibition was 0.3% (inactive) in [1], 20.3% (inactive) in test [3], -11.4% (inactive) in test [10] and -6.36% (inactive) in test [13]. In test [3], this molecule displayed a nuclei count of 165%. Also, the results for the z-score in test [9] (setting [14]), in [9] (setting [15]) and in test [9] (setting [16]) were -0.512, 1.36 and 1.38, respectively. Besides, the figures for the fluorescence slope in test [4] and in test [11] were -0.406 (inactive) and 0.0047 (inactive), respectively. Moreover, the NADPH fluorescence slope in test [5] is -3.5e-05 (inactive). The result in [12] was inactive.
In the case of `CCCC12CN3CN(C1)CC(CCC)(C3)C2O` (configuration not stated), the cell count in test [1] worked out at 527. Further, the inhibition in test [1] is 5.6% (inactive); in [3], -164% (inactive); in [10], 7.42% (inactive); in test [13] it was -2.85% (inactive). In test [3], the nuclei count worked out at 146%. The z-score in [9] (setting [14]) was 0.514; in test [9] (setting [15]) it was 1.99; in test [9] (setting [16]), -1.5. For the same molecule, the figures for the fluorescence slope in test [4] and in [11] were -0.474 (inactive) and 0.00532 (inactive), respectively. Also, the NADPH fluorescence slope in test [5] is -0.000119 (inactive). In addition, in test [12], the outcome was inactive.
On to `Nc1ncc(P(=S)(N2CCOCC2)N2CCOCC2)s1`, for which the cell count in test [1] was 452. In addition, the inhibition in [1] is -2.7% (inactive); in [3], -296% (inactive); in test [10] it was 4.37% (inactive); in test [13], 11.1% (inactive). In addition, the nuclei count in test [3] was found to be 169%. The z-score in test [9] (setting [14]) is -0.00628; in [9] (setting [15]), -0.183; in [9] (setting [16]), -1.06. For the same molecule, the values for the fluorescence slope in test [4] and in test [11] were -0.461 (inactive) and 0.00503 (inactive), respectively. For the same molecule, the NADPH fluorescence slope in test [5] was -8.8e-05 (inactive). In addition, in test [12], the molecule was classed as inactive.

The values are drawn from PubChem BioAssay.
